According to PubChem BioAssay AID2435 (The Scripps Research Institute Molecular Screening Center, 2010):
In all, about 320,000 compounds went through this assay and about 1,000 (0.31%) were called active.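 How the source made its calls: active means activation above the mean of all tested compounds plus 3 SD, cutoff set per screening run (cut at about 20% in these data); inactive means the rest.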 Shown is part of a subset that was picked to be rich in actives.

The compounds below were run against Oxytocin receptor (Homo sapiens) (UniProt P30559) (assay: oxytocin receptor activation by calcium flux – fluorescence, CHO-OTR cells, Fluo-8 calcium, primary screen (AID 2435;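 further: peak over basal fluorescence ratio from a 100 s FLIPR kinetic read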)). Details: Fluo-8 calcium fluorescence, at 3 µM, stronger effect = higher value, normalized: DMSO 0%, oxytocin 100%.
Chain of Oxytocin receptor (Homo sapiens) (P30559 whole entry, looked up): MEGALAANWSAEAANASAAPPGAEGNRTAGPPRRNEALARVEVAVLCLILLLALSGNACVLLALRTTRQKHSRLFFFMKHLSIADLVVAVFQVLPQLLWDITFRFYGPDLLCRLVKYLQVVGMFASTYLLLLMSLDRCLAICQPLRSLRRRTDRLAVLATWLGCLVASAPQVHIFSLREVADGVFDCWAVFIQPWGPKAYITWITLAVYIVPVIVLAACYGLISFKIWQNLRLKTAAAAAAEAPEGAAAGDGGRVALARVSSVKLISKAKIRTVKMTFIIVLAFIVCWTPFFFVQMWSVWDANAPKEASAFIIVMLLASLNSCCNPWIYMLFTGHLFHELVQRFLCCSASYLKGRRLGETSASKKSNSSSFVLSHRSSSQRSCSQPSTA

SMILES	activation
CCCc1nc2c(c(=O)c3ccccc3n2C)c(=O)n1C1CCCCCC1	52.1% (active)
COCCn1c(N)c(NCc2ccccc2)c(=O)[nH]c1=O	0.2% (inactive)
Cn1c2ccccc2c(=O)c2c(O)cccc21	-1.89% (inactive)
CN(CCc1ccccc1)C(=O)c1cccc(NC(=O)Cc2ccc([N+](=O)[O-])cc2)c1	13.1% (inactive)
CCCCCN(C(=O)CCC(=O)OCC(=O)NCc1ccc(OC)cc1)c1c(N)n(CCCC)c(=O)[nH]c1=O	-0.95% (inactive)
Cc1ccc(CNC(=O)c2cccc3c2C(=O)c2ccc(N4CCC(C)CC4)cc2S3(=O)=O)cc1	40.5% (active)
COC(=O)c1sc(-c2ccc(C(C)(C)C)cc2)cc1NC(=O)/C=C/C(=O)O	21.9% (active)
CSc1ncccc1C(=O)Nc1cccc(S(=O)(=O)N2CCOCC2)c1	3.66% (inactive)
O=c1c2ccccc2nc2n1C(CSc1ccc(F)cc1)CN2 (centres undefined)	0.69% (inactive)
O=C(OCCN=C1NS(=O)(=O)c2ccccc21)c1cccc([N+](=O)[O-])c1	1.88% (inactive)
CCN(CC)CCC(c1cc(OC)c(OC)c(OC)c1)c1c(OC)cc(OC)c2c(-c3ccccc3)cc(=O)oc12 (centres undefined)	2.08% (inactive)
Cc1nn(Cc2ccccc2)c(C)c1CNC(=O)c1ccc(F)c(S(=O)(=O)N2CCOCC2)c1	3.05% (inactive)
Cc1onc(-c2ccccc2)c1C(=O)Nc1ccccc1C#N	-1.5% (inactive)
COc1ccc(CNC(=O)c2nnn(CC(=O)Nc3cc(C)cc(C)c3)c2N)cc1	0.21% (inactive)
CCCCC(=O)NNC(=S)NC(=O)C(c1ccccc1)c1ccccc1	68.1% (active)
O=C(c1ccco1)N1CCN(C(=O)C2CC(c3ccc(F)cc3)=NO2)CC1 (centres undefined)	38.1% (active)
COc1cccc(CNC(=O)c2nnn(CC(=O)Nc3cc(Cl)ccc3C)c2N)c1	2.37% (inactive)
CN(C)CC(O)COc1ccc(C(C)(C)c2ccc(OCC(O)CN(C)C)cc2)cc1 (centres undefined)	1.29% (inactive)
COc1cc(C(CCN2CCN(c3ccccc3)CC2)c2c(OC)cc(OC)c3ccc(=O)oc23)cc(OC)c1OC (centres undefined)	22.2% (active)
CC(C)[C@H](NC(=O)N1CCn2c1nc1ccccc12)C(=O)NCc1ccc2c(c1)OCO2	-1.49% (inactive)
Cc1ccc(-n2ncc3c(Nc4cccc(C(=O)O)c4)ncnc32)cc1	-1.04% (inactive)
CN(CC(=O)Nc1ccc(OC(F)(F)F)cc1)C(=O)C1CCC1	3.13% (inactive)
CCOC(=O)Cn1c(-c2cccnc2Cl)nc2ccccc21	0.33% (inactive)

SMILES	activation
Cc1ccc2c(c1)N(CC(=O)N1CCC(C)CC1)C(=O)c1cccnc1O2	1.7% (inactive)
CC(C)(C)NCC(O)COc1cccc2[nH]c(=O)[nH]c12 (centres undefined)	-0.01% (inactive)
c1ccc2c(CCN3CCNC[C@H]3Cc3cccc4ccccc34)cccc2c1	8.2% (inactive)
Cc1c(CCOC(=O)CC23CC4CC(CC(C)(C4)C2)C3)sc[n+]1Cc1ccc([N+](=O)[O-])cc1	-1.22% (inactive)
COc1cc(C(F)(F)F)c(C(=O)N(C)c2ccc(Cl)cc2)cn1	-1.66% (inactive)
COc1ccccc1NC(=O)CCCc1c[nH]c2ccccc12	-0.34% (inactive)
O=C(NCCCc1ccccc1)C(=O)NCC1OCCN1S(=O)(=O)c1ccccc1 (centres undefined)	-0.3% (inactive)
COC(=O)CSc1nc2ccccc2c(=O)n1Cc1ccccc1	-1.02% (inactive)
CCOC(=O)Cn1c(=O)oc2cc(S(=O)(=O)N(C)Cc3ccco3)ccc21	1.29% (inactive)
Cc1ccc(NC(=O)CN(C)C(=O)c2cccc(S(=O)(=O)N3CCCC3)c2)cc1	-1.01% (inactive)
O=C(NCCC1CCCCN1S(=O)(=O)c1ccc(Cl)cc1)C(=O)NCc1ccco1 (centres undefined)	-1.1% (inactive)
CCCN(CC(=O)Nc1ccccc1OC)C(=O)CCC(=O)c1ccc(F)cc1	-2.01% (inactive)
Cc1nc(CC(=O)NNS(=O)(=O)c2ccc(F)c(Cl)c2)cs1	-0.41% (inactive)
O=C(NCc1ccco1)/C(=C/c1cccc([N+](=O)[O-])c1)NC(=O)c1ccco1	-0.34% (inactive)
CCCCCCCCCCOC(=O)Cn1c(COc2cccc(OC)c2)[n+](C)c2ccccc21	21.5% (active)
O=C(CSc1nc2[nH]ncc2c(=O)[nH]1)Nc1ccc(F)cc1	0.71% (inactive)
COc1ccc(N2C(=O)c3cccc4cccc(c34)C2=O)nn1	-0.24% (inactive)
O=C(CN1C(=O)NC2(CCCCC2)C1=O)NCCc1c[nH]c2ccccc12	0.26% (inactive)
O=C1/C(=C\c2ccsc2)NC(=S)N1c1ccccc1	0.14% (inactive)
Cc1cc(C)c(S(=O)(=O)N2C=CC(C(F)(F)F)=NCC2)c(C)c1	0.69% (inactive)
COc1ccc(S(=O)(=O)N(C)CC(=O)N2CCCC2)cc1	1.27% (inactive)
Cc1ccc(C(=O)Cc2nnc(C)s2)cc1	-0.26% (inactive)
O=C(Cn1c(-c2ccc(Cl)cc2)noc1=O)N1CCN(c2ccccc2F)CC1	2.36% (inactive)

SMILES	activation
CCOc1ccc(Cn2nnc(C(=O)NCc3ccccc3)c2N)cc1	32% (active)
c1ccc(C2CNCc3c2ccc2ccccc32)cc1 (centres undefined)	22.4% (active)
CSc1nnc(SCc2nc3sc(C(=O)O)c(C)c3c(=O)[nH]2)s1	6.08% (inactive)
O=C(NCc1ccccc1)C(c1ccccc1)N(C(=O)c1csnn1)c1ccc(F)cc1 (centres undefined)	1.2% (inactive)
COc1cc(OC)c(-n2c(C)cc(C=O)c2C)cc1Cl	-0.29% (inactive)
Cc1ccc(OCC(=O)NCCCNC(=O)c2ccco2)cc1C	0.98% (inactive)
CC1=CC2=NC(=O)/C(=C/c3coc4ccccc4c3=O)C(=N)N2O1	30.4% (active)
COc1ccc(OC)c(C(C)NC(=S)Nc2ccc(S(=O)(=O)Nc3ncccn3)cc2)c1 (centres undefined)	-0.31% (inactive)
Cc1ccc(S(=O)(=O)N2CCN(C(=O)Cc3sc(C)nc3-c3ccc(F)cc3)CC2)c(C)c1	-2.3% (inactive)
COc1ccc(C(=O)NNC(=O)c2cc(C)[nH]n2)cc1	-1.68% (inactive)
CCn1cc(CCC(=O)NCc2ccc(F)cc2)c2ccccc21	-1.14% (inactive)
CCOC(=O)N1CCN(CCC(=O)Nc2ccccc2)CC1	-0.17% (inactive)
CCc1ccc(NC(=O)Cn2nnc(C(=O)NCc3ccc(OC)cc3)c2N)cc1	0.62% (inactive)
COc1ccc(/C=C2\SC(=S)N(CCCC(=O)NC3CCCC3)C2=O)cc1OC	-1.19% (inactive)
COc1ccc(NS(=O)(=O)c2ccc(NC(=O)c3ccc(N(C)S(C)(=O)=O)cc3)cc2)cc1	2.34% (inactive)
O=C(O)/C=C/c1ccc(OCCCF)cc1	0.01% (inactive)
Cc1cccc(CN2CCC(CNC(=O)Nc3ccc(F)c(Cl)c3)CC2)c1	28.2% (active)
CN(C)CCCN(C(=O)c1ccc(S(=O)(=O)N2CCCCCC2)cc1)c1nc2ccc(Br)cc2s1	20.8% (active)
COc1cc(NC(=O)CSC(=S)N2CCCC2)c(OC)cc1Cl	-1.55% (inactive)
CN(C(=O)CN(CCO)CC(=O)N(C)C(C)(C)Cc1ccccc1)C(C)(C)Cc1ccccc1	50.2% (active)
CC(C)(c1ccccc1)c1ccc(OCCN2CCCC2)cc1	16% (inactive)
Cc1ccccc1NC(=S)NC(=O)Cc1ccc(Cl)cc1	28% (active)
O=C(NCC1CCN(Cc2ccccc2Cl)CC1)Nc1cccc(Cl)c1	4.22% (inactive)

SMILES	activation
CCOC(=O)N/N=C1\CC(C)S(=O)(=O)c2ccc(Cl)cc21 (centres undefined)	-2.06% (inactive)
Cc1ccc(C(=O)NNC(=O)C(C)Oc2ccc3ccccc3c2)o1 (centres undefined)	1.07% (inactive)
O=C(C1CCCN1S(=O)(=O)c1ccc(Br)cc1)N1CCOCC1 (centres undefined)	-0.61% (inactive)
Cc1cccc(OCC(=O)NC(=S)Nc2ccccc2N2CCOCC2)c1	-0.15% (inactive)
COc1ccc(C(=O)NC2CCN(C(=S)NCCc3ccccc3)CC2)cc1	-0.97% (inactive)
C=CCNC(=O)/C=C/c1ccc(C(C)C)cc1	-2.22% (inactive)
COc1cccc(CNCCc2c[nH]c3ccccc23)c1OCc1ccccc1F	23.9% (active)
CCCCCCCCCCCCN1C(=O)CSC1c1cccnc1 (centres undefined)	-0.53% (inactive)
COC(=O)c1ccc(OCC(O)CN(CCO)CC(O)Cn2ccc3ccccc32)cc1 (centres undefined)	3.04% (inactive)
COC(=O)c1nn(-c2cccc(Cl)c2)ccc1=O	0.3% (inactive)
COc1ccc(CN2C(=O)CC(Cc3ccc(C)cc3)C2=O)cc1OC (centres undefined)	-1.49% (inactive)
O=C(Nc1ccc(S(=O)(=O)Nc2ncccn2)cc1)C12CC3CC(CC(C3)C1)C2	-0.32% (inactive)
CC(C)(c1ccccc1)c1ccc(OCCN)cc1	20.2% (active)
O=C(Nc1ccc(O)cc1)c1ccc(NC(=O)c2ccco2)cc1	1.38% (inactive)
Cc1ccccc1NC(=O)NCC1CCN(Cc2cccc(Cl)c2)CC1	1.57% (inactive)
C=CCOc1cccc(C2C(C(=O)c3ccc(C)o3)=C(O)C(=O)N2CCCn2ccnc2)c1 (centres undefined)	-0.44% (inactive)
Cc1ccc(S(=O)(=O)N(CC(=O)NN=C2CCN(C)CC2)c2ccc(F)cc2)cc1	-1.6% (inactive)
C/C(=N\NS(=O)(=O)c1ccc(Cl)cc1)c1ccc(NC(=O)c2ccco2)cc1	24.5% (active)
Cc1cc(N)n2nc(-c3ccc(C(C)(C)C)cc3)cc2n1	-1.18% (inactive)
N#CCCN(C(=O)COC(=O)c1ccc2c(c1)OCCO2)c1ccccc1	1.54% (inactive)
